High-throughput results from PubChem BioAssay.
Luciferase inh = qHTS Assay for Inhibitors of Firefly Luciferase. AID 411, 2009. 72,000 compounds, 2.2% hits. purified firefly luciferase, luminescence, 8 min. Potency, µM (titrated, usually from 57.1 µM), for inactives: at the highest dose activity change, negative = inhibition, hits mostly inhibitors; further: on the % scale 0 is the no-effect control and ±100 the full control effect; nearly all actives have a fitted effect of over 40% in size
Target sequence (P08659 whole entry, looked up): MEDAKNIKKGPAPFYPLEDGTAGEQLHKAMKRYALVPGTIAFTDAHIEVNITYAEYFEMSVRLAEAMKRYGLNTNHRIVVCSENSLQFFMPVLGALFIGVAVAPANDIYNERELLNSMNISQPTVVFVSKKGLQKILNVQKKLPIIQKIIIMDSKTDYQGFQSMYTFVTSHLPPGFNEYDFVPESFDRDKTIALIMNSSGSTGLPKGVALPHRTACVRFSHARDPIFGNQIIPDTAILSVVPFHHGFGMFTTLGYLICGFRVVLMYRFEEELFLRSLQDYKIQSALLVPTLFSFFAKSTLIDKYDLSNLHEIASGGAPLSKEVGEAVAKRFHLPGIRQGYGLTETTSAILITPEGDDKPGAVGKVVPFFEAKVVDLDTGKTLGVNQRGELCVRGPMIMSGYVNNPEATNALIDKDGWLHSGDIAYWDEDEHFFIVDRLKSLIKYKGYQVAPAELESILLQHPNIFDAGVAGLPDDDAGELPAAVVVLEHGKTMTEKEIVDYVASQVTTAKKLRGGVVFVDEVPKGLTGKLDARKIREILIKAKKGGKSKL
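Inhibition of light generation by firefly luciferase from ATP and luciferin was profiled with concentration-response curves per sample, ATP held at 10 uM within the enzyme's linear range. Plates were read by luminescence after an 8-minute ambient incubation.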
Caspase-1 inhib = qHTS Assay for Allosteric/Competitive Inhibitors of Caspase-1; Potency, µM (highest dose often 57.5 µM), inactives show at the highest dose activity change, negative = inhibition, actives largely listed as inhibitors; Caspase-1 enzyme, Ac-WEHD-AFC fluorogenic rate; 75,000 compounds, 0.03% hits;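 further: plate controls were vehicle for no effect and no substrate for full effect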
Bst PK mod = Pyruvate Kinase | purified pyruvate kinase, luminescence ATP production; ribose 5-phosphate activator present at AC10 | Potency, µM | 51,000 compounds, 1.2% hits | AID 361, 2006; in the data active means potency below about 11 µM; inconclusive means mostly about 12 µM to 25 µM;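 the screen sought inhibitors and activators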;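 further: scaled between full activation by ribose 5 phosphate and full inhibition by luteolin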
Tau fil binding = qHTS Assay for Tau Filament Binding. recombinant tau filaments, thioflavin S fluorescence, 15 h; filaments grown with octadecylsulfate alongside compound. 71,000 compounds, 2% hits. AID 596, 2007. Microtubule-associated protein tau (Homo sapiens), P10636. Potency, µM (top dose mostly 57.1 µM), for the others: top-dose activity change, negative = inhibition;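 further: on the % scale 0 is the no-effect control and ±100 the full control effect; actives lower thioflavin S fluorescence by blocking filaments or displacing dye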
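Tau 2 uM in ThS buffer dispensed; compound added; 60 uM ODS added (finals 1 uM tau, 30 uM ODS); 15 h 37 C; fluor ex450/em510.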
Casp7 inh = qHTS Assay for Allosteric/Competitive Inhibitors of Caspase-7; AID 889, 2007; Potency, µM (highest dose often 57.5 µM), for inactives: at the highest dose activity change, negative = inhibition, most hits filed as inhibitors; P55210; recombinant caspase-7, Ac-DEVD-AFC fluorescence rate; 75,000 compounds, 0.02% hits; active means well fitted inhibition curve with a large enough effect in the main read-out, with a control signal flat, not every such curve was filed as active; inconclusive means small, poorly fitted or top-dose-only effect, or a change in a side signal; further: % of control where 0% means no effect
* = called active by the depositor; [ ] = another dose, or the depositor's remark. This is a sample that favours compounds with a hit; in the whole collection about 4% have one here. Unless noted, the call rests on the fitted dose curve; in most records, active means well fitted curve in the direction sought with a large enough effect; inconclusive means small, poorly fitted or top-dose-only effect, or another doubt; inactive means no such curve, though single readings can be large; an effect the other way counts as inactive or inconclusive. Potency means the concentration at half of the fitted maximal effect.

Results for Cc1cccc(NC(=O)c2ccc(S(=O)(=O)N(C)C)cc2)n1 ?
Luciferase inh: -2%; Caspase-1 inhib: 0%; Bst PK mod: >57; Tau fil binding: -3%; Casp7 inh: 1%

How did [Cu].[O-]/N=C1/C(=[OH+])Nc2ccccc21.[O-]Nc1c(O)[nH]c2ccccc12 do in these assays?
Luciferase inh: -1%[11.4 µM]; Caspase-1 inhib: 2%[11.5 µM]; Tau fil binding: -13%[11.4 µM]; Casp7 inh: 0%[11.5 µM]

How did CCOC(=O)N1CCC(Nc2c(Nc3ccc(C)c(C)c3)c(=O)c2=O)CC1 do in these assays?
Luciferase inh: -2%; Caspase-1 inhib: -1%; Bst PK mod: >57; Tau fil binding: 20µM*; Casp7 inh: -4%

What do the screens show for `CCn1nc(NC(=O)c2ccccn2)c2cc3cc(C)ccc3nc21`?
Luciferase inh: 7.9µM*; Tau fil binding: 276%; Casp7 inh: inconclusive

What do the screens show for `COc1ccc(CNc2ncnc3ccc(-c4ccccc4OC)cc23)c(OC)c1`?
Luciferase inh: 0%[2.29 µM]; Caspase-1 inhib: -5%; Tau fil binding: inactive; Casp7 inh: -5%

What do the screens show for `O=C(Nc1ccc2nc(-c3ccc(Br)o3)[nH]c2c1)c1ccco1`?
Luciferase inh: 10µM*; Caspase-1 inhib: -2%; Bst PK mod: 10*; Tau fil binding: -6%; Casp7 inh: -4%

How did COc1ncc2nc(-c3cccc(C#N)c3)c(=O)n(CCC#N)c2n1 do in these assays?
Luciferase inh: 0%[11.4 µM]; Caspase-1 inhib: -11%; Tau fil binding: -1%; Casp7 inh: -15%

How did Cc1cnc(NC(=O)COc2ccccc2Cl)s1 do in these assays?
Luciferase inh: 1.3µM*; Caspase-1 inhib: 0%; Bst PK mod: 1.4*; Tau fil binding: 7%; Casp7 inh: 0%

How did Cn1c(=O)c(C(=O)CN2CCCc3ccccc32)c(N)n(Cc2ccccc2)c1=O do in these assays?
Luciferase inh: -1%; Caspase-1 inhib: -10%; Bst PK mod: >57; Tau fil binding: 25µM*; Casp7 inh: -6%

How did O=C(Nc1ccccc1)N(O)c1ccc(Cl)cc1 do in these assays?
Luciferase inh: 13µM*; Caspase-1 inhib: 0%; Bst PK mod: inconclusive; Tau fil binding: -17%; Casp7 inh: 0%

Results for Clc1ccc(-c2nnc(-c3ccccc3Cl)o2)cc1 ?
Luciferase inh: 13µM*; Caspase-1 inhib: -4%; Tau fil binding: 87%; Casp7 inh: -1%

How did Cc1cccn2cc(-c3ccccc3)nc12 do in these assays?
Luciferase inh: 10µM*; Caspase-1 inhib: -2%; Bst PK mod: inconclusive; Tau fil binding: 20%; Casp7 inh: -2%

What do the screens show for `CC(C)C12CN3CC(C(C)C)(CN(C1)C31C(=O)Nc3ccccc31)C2=O` (centres undefined)?
Luciferase inh: -1%; Caspase-1 inhib: 0%; Tau fil binding: 16µM*; Casp7 inh: 0%

What do the screens show for `COC(=O)c1ccc(-c2nc(-c3cccs3)no2)cc1`?
Luciferase inh: 1.6µM*; Caspase-1 inhib: 0%; Tau fil binding: 13%; Casp7 inh: 0%

Results for COc1ccccc1-c1ccc(Nc2cccc(C(C)=O)c2)nn1 ?
Luciferase inh: 20µM*; Caspase-1 inhib: -3%; Bst PK mod: >57; Tau fil binding: 6%; Casp7 inh: -3%

Results for Nc1ccccc1S[C@@H](C[N+](=O)[O-])c1ccc2c(c1)OCO2 ?
Luciferase inh: -8%[11.4 µM]; Caspase-1 inhib: -1%[11.5 µM]; Tau fil binding: 2%[11.4 µM]; Casp7 inh: -2%[11.5 µM]

Results for O=C(c1cn(-c2ccccc2)nc1-c1cccs1)N1CCN(c2ccccn2)CC1 ?
Luciferase inh: 25µM*; Caspase-1 inhib: -2%; Bst PK mod: inactive; Tau fil binding: 15%; Casp7 inh: -1%

Results for C=C[C@]1(C)C[C@H](OC(=O)CO)[C@]2(C)C3C(=O)CC[C@]3(CC[C@H]2C)[C@H](C)[C@H]1O (some centres undefined) ?
Luciferase inh: 1%[11.4 µM]; Caspase-1 inhib: 5%[11.5 µM]; Tau fil binding: -9%[11.4 µM]; Casp7 inh: -2%[11.5 µM]

Results for Cc1cc(NC(=O)CSc2cn(CCNC(=O)c3ccc(Cl)cc3)c3ccccc23)no1 ?
Luciferase inh: -2%; Caspase-1 inhib: -3%; Tau fil binding: -16%; Casp7 inh: 2%

How did CN(C)c1ccc(C=Nc2ccc(N(C)C)cc2)cc1 do in these assays?
Caspase-1 inhib: -17%; Casp7 inh: -6%

How did COC(=O)c1c(NC(=O)c2ccoc2C)sc2c1CCC2 do in these assays?
Luciferase inh: 1%; Caspase-1 inhib: -4%; Bst PK mod: >57; Tau fil binding: 6%; Casp7 inh: -2%

Results for Clc1ccc2c(c1)N(CCCN1CCCC13CCCCC3)c1ccccc1S2 ?
Luciferase inh: 5%[11.4 µM]; Caspase-1 inhib: 0%[11.5 µM]; Tau fil binding: -4%[11.4 µM]; Casp7 inh: -3%[11.5 µM]
